Data taken from PubChem BioAssay AID2284067 (EPA ToxCast).
The source made the active and inactive calls. The calls were made as follows: active = hit-call score of the fitted dose curve at least 0.9, where 1 is the maximum; inactive = score below 0.9.

target: human DYRK1A CMGC Kinase, DYRK1A (gene 1859) (UniProt Q13627); assay: ERF_FR_ENZ_hDYRK1A: Eurofins (ERF) Enzymatic Radiometric [Km ATP] KinaseProfiler LeadHunter Assay for human DYRK1A CMGC Kinase
Experimental: ERF_FR_ENZ_hDYRK1A is a biochemical, single-readout assay that uses extracted gene-proteins in a cell-free assay. Measurements were taken 0.5 hour after chemical dosing in a 96-well plate. See DYRK1A Human CMGC Kinase Enzymatic LANCE Assay [Km ATP], Cerep.ERF_FR_ENZ_hDYRK1A is an assay component calculated from the ERF_FR_ENZ_hDYRK1A assay. It is designed to measure enzyme activity using a type of enzyme reporter as detected by fluorescence intensity with LANCE technology.Data from the assay component ERF_FR_ENZ_hDYRK1A was analyzed at the assay endpoint, ERF_FR_ENZ_hDYRK1A, in the positive analysis fitting direction relative to DMSO as the negative control and baseline of activity. Using a type of enzyme reporter, loss-of-signal activity can be used to understand changes in enzymatic activity as they relate to gene DYRK1A. To generalize the intended target to other relatable targets, this assay endpoint is annotated to the kinase intended target family, where the subfamily is serine/threonine kinase.
DYRK1A (h) is incubated with 8 mM MOPS pH 7.0, 0.2 mM EDTA, 50 uM […], 10 mM MgAcetate and [gamma-33P]-ATP (specific activity and concentration as required). The reaction is initiated by the addition of the Mg/ATP mix. After incubation for 40 minutes at room temperature, the reaction is stopped by the addition of phosphoric acid to […] a concentration of 0.5%. […]

Row | SMILES | AC50
1 | O=C(/C=C/c1ccc(O)cc1)CC(=O)/C=C/c1ccc(O)cc1 | 128 nM (active)
